Sampled rows, rich in hits. Any-hit rate of the full collection: about 1.7%.
PAD4 inh – PAD4 (human) enzyme inhibition; recombinant PAD4, RCA probe fluorescence polarization; inhibition, % at 6.36 µM; hit rate 0.41% among 330,000; AID 485272;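 active = percent inhibition above a cutoff equal to the mean of all tested compounds plus 3 SD, cut at about 15% in these data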;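 note: 0% = PAD4 with RCA probe and DMSO and 100% = probe without PAD4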
Target sequence (Q9UM07 whole entry, looked up): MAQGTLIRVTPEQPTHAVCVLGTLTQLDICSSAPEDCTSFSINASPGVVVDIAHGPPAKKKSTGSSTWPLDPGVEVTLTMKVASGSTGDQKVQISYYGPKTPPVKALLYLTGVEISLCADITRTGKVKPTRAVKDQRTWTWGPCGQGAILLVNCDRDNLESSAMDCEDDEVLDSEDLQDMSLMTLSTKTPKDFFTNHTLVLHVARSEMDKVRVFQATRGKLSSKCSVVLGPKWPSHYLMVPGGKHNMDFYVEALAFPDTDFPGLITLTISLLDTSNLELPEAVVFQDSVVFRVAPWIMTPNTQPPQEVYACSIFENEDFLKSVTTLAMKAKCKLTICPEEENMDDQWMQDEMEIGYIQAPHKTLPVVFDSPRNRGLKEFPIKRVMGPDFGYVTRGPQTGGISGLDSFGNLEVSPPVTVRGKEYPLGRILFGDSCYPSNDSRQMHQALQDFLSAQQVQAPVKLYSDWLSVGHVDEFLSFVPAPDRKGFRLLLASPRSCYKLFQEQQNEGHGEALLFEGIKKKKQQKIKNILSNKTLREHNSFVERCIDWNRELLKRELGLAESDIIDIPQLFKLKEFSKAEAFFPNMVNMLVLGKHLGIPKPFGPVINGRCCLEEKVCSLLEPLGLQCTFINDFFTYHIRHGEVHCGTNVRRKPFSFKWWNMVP
GSTO1 inh – counter-screen for RBBP9 inhibitors: inhibitors of human GSTO1 | inhibition, % at 5.96 µM | recombinant GSTO1, activity-based probe fluorescence polarization | P78417 | hit rate 1.1% among 300,000;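 active = inhibition above the campaign mean inhibition plus 3 SD, cut at about 35% in these data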;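 note: 0% = GSTO1-1 with DMSO and 100% = wells lacking GSTO1-1 enzyme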
ZTA counter – counter-screen for EBNA-1 inhibitors: inhibitors of Epstein-Barr virus ZTA | ZTA-DNA binding, fluorescence polarization | inhibition, % at 11 µM | hit rate 0.15% among 320,000 | AID 2234 | P03206; in the data active = inhibition above about 33%
EBNA-1 inh – blocks EBNA-1 binding to DNA; EBNA-1 DNA binding, fluorescence polarization; inhibition, % at 14.8 µM; hit rate 0.34% among 300,000; AID 1950; in the data active = inhibition above about 28%
LYPLA1 inh – blocks human lysophospholipase 1, a PME1 counter-screen | hit rate 0.16% among 320,000 | recombinant LYPLA1, FP-Rh probe fluorescence polarization | O75608 | inhibition, % at 5.9 µM;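 active = inhibition above the mean of all tested compounds plus 3 SD, set per campaign, cut at about 14% in these data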;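 note: inhibitors block serine hydrolase probe labeling of LYPLA1 so polarization falls; 0% = enzyme with DMSO and 100% = wells lacking LYPLA1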
LYPLA2 counter – counter-screen for PME1 inhibitors: inhibitors of human LYPLA2; inhibition, % at 5.9 µM; hit rate 0.38% among 320,000; AID 2177; O95372; recombinant LYPLA2, FP-Rh probe fluorescence polarization;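 active = inhibition above the screen-wide mean plus 3 SD, limit set per campaign, cut at about 26% in these data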;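 note: 0% = LYPLA2 with DMSO and 100% = wells lacking LYPLA2 enzyme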
LYPLA1 conf – counter-screen for PME1 inhibitors: confirmation of human LYPLA1 inhibitors; recombinant LYPLA1, FP-Rh probe fluorescence polarization; AID 2233; hit rate 69% among 480; shares compounds with LYPLA1 inh; inhibition, % at 5.9 µM;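 active = mean inhibition across replicates above the hit cutoff set in the primary screen, cut at about 15% in these data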;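 note: loss of FP-Rh probe labeling of LYPLA1 seen as lower polarization; 0% = LYPLA1 with DMSO and 100% = wells lacking LYPLA1 enzyme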
* = called active by the depositor; / = no result shown.

SMILES | PAD4 inh | GSTO1 inh | ZTA counter | EBNA-1 inh | LYPLA1 inh | LYPLA2 counter | LYPLA1 conf
CCOCCn1c(=NC(=O)c2ccc(S(=O)(=O)N3CCOCC3)cc2)sc2cc(S(N)(=O)=O)ccc21 | -4 | -2 | 15 | 1 | 15* | 15 | 15*
COc1cc2[nH]c(=O)n(CCCCCC(=O)N3CC=C(c4ccccc4)CC3)c(=O)c2cc1OC | 4 | -10 | 2 | 2 | 17* | 21 | 18*
O=C(COc1ccccc1Cl)Nc1ccc2oc(=O)ccc2c1 | -2 | 5 | -15 | -9 | -4 | -1 | /
COc1cccc(N=C2NC(=O)/C(=C/c3cc([N+](=O)[O-])ccc3O)S2)c1 | -5 | 13 | 4 | -2 | 17* | -1 | 41*
Cc1cc(=O)oc2c(CN3CCCC3)c(O)c(Cl)cc12 | 1 | 3 | -4 | 6 | 0 | 2 | /
NC(=O)CCN1CCN(C(=O)c2ccc3nc(Cc4cccc(Cl)c4)oc3c2)CC1 | -3 | -2 | -20 | 9 | 2 | 4 | /
COc1ccc(-n2c(C)nnc2SCC(=O)Nc2ccccc2F)cc1 | -2 | 7 | -4 | -17 | -2 | 1 | /
O=C1NC(=Nc2ccccc2Cl)S/C1=C\c1cc([N+](=O)[O-])ccc1O | -11 | -37 | 26 | 0 | 27* | 4 | 31*
CCCCN(CC(=O)NC1CCCC1)C(=O)C(=O)Nc1ccc2c(c1)OCCO2 | -2 | 6 | -2 | -13 | 6 | 2 | /
CN1/C(=C\C=C2/C(=O)Oc3ccccc3C2=O)C(C)(C)c2ccccc21 | -8 | -103 | 3 | 7 | 51* | -213 | -60
Cc1ccc([N+](=O)[O-])c(OCCCN2CCC(Cc3ccccc3)CC2)c1 | 4 | 5 | 0 | 3 | 36* | 27* | 52*
O=C(O)c1ccc(CSc2nc3ccccc3c(=O)n2-c2ccccc2)cc1 | 1 | 4 | -15 | -13 | 17* | 22 | 27*
COc1ccc(S(=O)(=O)Nc2ccc(Cc3ccncc3)cc2)cc1C | 0 | 13 | -6 | -2 | 36* | 4 | 47*
O=C1CC2(CCN(C(=O)COc3ccc(Cl)cc3)CC2)Oc2ccccc21 | -3 | 6 | -17 | 2 | 16* | 20 | 21*
Cc1noc(NS(=O)(=O)c2ccc(N/C=C\C(=O)c3ccc(Br)cc3)cc2)c1C | -2 | 8 | 1 | 3 | 16* | 8 | 34*
O=C(Nc1ccncc1)c1ccc2c(c1)C(=O)N(C1CCCCC1)C2=O | 3 | 1 | -4 | -7 | 26* | 52* | 31*
O=C(O)c1cccc(N/N=C/c2cc(Br)cc(Br)c2O)c1 | -2 | 5 | 27 | 22 | 24* | 14 | 20*
Clc1cccc(Cl)c1/C=N\Nc1nccs1 | 0 | 0 | 4 | -2 | 1 | 3 | /
COc1cc(C(=O)NNC(=O)c2nn(C)c(=O)c3ccccc23)cc(OC)c1OC | 0 | / | / | / | / | / | /
CC(C)(CNC(=O)c1ccc(S(=O)(=O)Nc2cccc(C(F)(F)F)c2)cc1)N1CCOCC1 | -3 | / | -10 | / | -1 | 1 | /
COc1ccc(/C=C2/Sc3ccc(C(=O)NCCCN4CCOCC4)cc3NC2=O)cc1OC | -3 | -256 | -12 | -12 | 37* | 7 | 67*
C=CCn1c(O)c(N=NC(=S)Nc2cccc(OC)c2)c2ccccc21 | -3 | -2 | -19 | -5 | 13 | 10 | /
O=C(CC1N=C(Cc2ccccc2)NNC1=O)N/N=C/c1ccc([N+](=O)[O-])cc1 (stereo not drawn) | -3 | 0 | 6 | 5 | 26* | -3 | 23*
O=C(OCC(=O)N1CCOCC1)c1ccc2ccccc2c1O | 4 | / | -2 | / | 1 | 5 | /
O=C(Nc1c2c(nn1-c1ccc(Cl)cc1)CS(=O)(=O)C2)c1ccccc1 | -6 | 1 | -15 | 6 | -2 | -4 | /
SMILES | PAD4 inh | GSTO1 inh | ZTA counter | EBNA-1 inh | LYPLA1 inh | LYPLA2 counter | LYPLA1 conf
Cc1ccsc1/C=C1/C(=O)NN(c2ccccc2)C1=O | 3 | 8 | -13 | 1 | 3 | 10 | /
C=CCn1c(O)c(N=NC(=S)Nc2ccc(OC)cc2)c2ccccc21 | -5 | -21 | -19 | -11 | 30* | 7 | 33*
COc1cc(S(=O)(=O)NCc2ccccc2)ccc1-n1cnnn1 | 2 | 2 | -4 | 2 | 15* | 5 | 2
Cn1c(=O)[nH]c2nnc(-c3ccc(Cl)c(Cl)c3)nc2c1=O | -2 | 2 | 7 | -3 | 14* | 3 | 24*
Cc1nc2nc(-c3ccccc3)nn2c(C)c1Cl | 2 | -1 | 9 | 4 | -1 | -1 | /
O=C(NNC(=O)C1CC=CCC1)c1ccccc1O (stereo not drawn) | 6 | 6 | 13 | 9 | -1 | 0 | /
CSC(=NC#N)N1CCN(c2ccc(Cl)cc2)CC1 | 0 | 7 | 4 | 2 | 17* | 6 | 19*
COc1ccc(CNS(=O)(=O)c2ccc(-n3cnnn3)c(OC)c2)cc1 | 5 | 5 | -12 | 2 | 4 | 1 | /
COc1ccccc1C1CC(c2cccs2)=NN1C(=O)CCC(=O)O (stereo not drawn) | -8 | -1 | 7 | -9 | 0 | 1 | /
Cc1ccc([N+](=O)[O-])cc1S(=O)(=O)Nc1ccc(OCC(=O)N2CCOCC2)cc1 | -1 | 5 | 1 | 11 | -1 | 8 | /
COC(=O)c1cc(S(=O)(=O)Nc2cccc(OC)c2)cn1C | -2 | -3 | 16 | 9 | 2 | -2 | /
Cc1cc2oc(C(=O)Nc3ccc(S(=O)(=O)Nc4onc(C)c4C)cc3)cc(=O)c2cc1Cl | -4 | -4 | -2 | 0 | 20* | 9 | 22*
O=c1ccc(C(F)(F)F)cn1Cc1cc(=O)n2cc(Br)ccc2n1 | -5 | 11 | -9 | -7 | 3 | 4 | /
Cc1ccc2nc(-c3sc4nc(C)cc(C)c4c3N)[nH]c2c1 | -1 | -2 | 5 | -6 | 15* | 9 | 2
COc1ccccc1C(=O)NCC(=O)N=Nc1c(O)n(C(C)C)c2ccccc12 | 2 | 5 | -12 | -18 | 20* | -8 | 27*
Cc1ccsc1C1Nc2ccc3ncccc3c2C2=C1C(=O)CC(C)(C)C2 (stereo not drawn) | -5 | -2 | -13 | 0 | 16* | 11 | 11
CN(C)S(=O)(=O)c1ccc(NC(=O)CSc2nnc(-c3ccco3)n2N)cc1 | -4 | / | / | / | / | / | /
Cc1ccc(NC(=O)COc2ccc(Br)cc2CO)cc1S(=O)(=O)N1CCOCC1 | -4 | / | / | / | / | / | /
CCOC(=O)C1(C)C=C(Nc2ccc(OC)cc2)C(=O)N1c1ccc(OC)cc1 (stereo not drawn) | -4 | 1 | -12 | 4 | 1 | 1 | /
